“And” between values parts separate entries of the source, which are not always exact repeats. Equal values may be shown once. Results filed as inconclusive are left out. Where a call stands in place of a potency, no number is given. The source holds several records for some structures; these can differ, active in one and inactive in another. The source made the active and inactive calls. Unless noted, the call rests on the fitted dose curve; in most records, active means well fitted curve in the direction sought with a large enough effect in the repeat runs; inconclusive means weak or mixed curves; inactive means no such curve, though single readings can be large; an effect the other way counts as inactive or inconclusive.
How the values were obtained:
[1] = qHTS assay for identifying genotoxic compounds that show differential cytotoxicity against isogenic chicken DT40 cell lines with known DNA damage response pathways - wild type cell line (AID 743012); further: nearly all actives have a fitted effect of over 60% in size; further: potency means the concentration at half of the fitted maximal effect
How it was run: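 Using parental DT40 (300 cells/well), compounds delivered in DMSO incubate 40 h at 37 C/5% CO2. CellTiter-Glo reagent then stands 30 min at room temperature, and luminescence gives cell viability.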

[2] = qHTS assay for identifying genotoxic compounds that show differential cytotoxicity against isogenic chicken DT40 cell lines with known DNA damage response pathways - Rev3 mutant cell line (AID 743014); further: nearly all actives have a fitted effect of over 55% in size; further: potency means the concentration at half of the fitted maximal effect
[3] = qHTS assay for identifying genotoxic compounds that show differential cytotoxicity against isogenic chicken DT40 cell lines with known DNA damage response pathways - Rad54/Ku70 mutant cell line (AID 743015); further: nearly all actives have a fitted effect of over 60% in size; further: potency means the concentration at half of the fitted maximal effect
[4] = qHTS assay to identify small molecule antagonists of the androgen receptor (AR) signaling pathway using the MDA cell line - cell viability counter screen (AID 743041; further: nearly all actives have a fitted effect of over 45% in size)
How it was run: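 Same-well cytotoxicity was assessed by CellTiter-Fluor in MDA-kb2 AR-luc cells after 16 h of compound treatment under R1881 agonism.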

[5] = qHTS assay to identify small molecule antagonists of the thyroid receptor (TR) signaling pathway - cell viability counter screen (AID 743064); further: nearly all actives have a fitted effect of over 50% in size; further: potency means the concentration at half of the fitted maximal effect
How it was run: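 Counter screen for cytotoxicity: compound plus T3 (1 nM final) on GH3.TRE-Luc cells, 23.5 h at 37 °C, then fluorescence viability readout with CellTiter-Fluor.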

[6] = qHTS assay to identify small molecule antagonists of the androgen receptor (AR) signaling pathway - cell viability counter screen (AID 743033; further: nearly all actives have a fitted effect of over 45% in size)
[7] = molecular target: Androgen receptor (Homo sapiens) (UniProt P10275); test: qHTS assay to identify small molecule antagonists of the androgen receptor (AR) signaling pathway (AID 743035; active means well fitted inhibition curve with a large enough effect in the signal ratio in the repeat runs, not every such curve was filed as active; the % refers to the signal ratio)
Sequence of Androgen receptor (Homo sapiens) (P10275 whole entry, looked up): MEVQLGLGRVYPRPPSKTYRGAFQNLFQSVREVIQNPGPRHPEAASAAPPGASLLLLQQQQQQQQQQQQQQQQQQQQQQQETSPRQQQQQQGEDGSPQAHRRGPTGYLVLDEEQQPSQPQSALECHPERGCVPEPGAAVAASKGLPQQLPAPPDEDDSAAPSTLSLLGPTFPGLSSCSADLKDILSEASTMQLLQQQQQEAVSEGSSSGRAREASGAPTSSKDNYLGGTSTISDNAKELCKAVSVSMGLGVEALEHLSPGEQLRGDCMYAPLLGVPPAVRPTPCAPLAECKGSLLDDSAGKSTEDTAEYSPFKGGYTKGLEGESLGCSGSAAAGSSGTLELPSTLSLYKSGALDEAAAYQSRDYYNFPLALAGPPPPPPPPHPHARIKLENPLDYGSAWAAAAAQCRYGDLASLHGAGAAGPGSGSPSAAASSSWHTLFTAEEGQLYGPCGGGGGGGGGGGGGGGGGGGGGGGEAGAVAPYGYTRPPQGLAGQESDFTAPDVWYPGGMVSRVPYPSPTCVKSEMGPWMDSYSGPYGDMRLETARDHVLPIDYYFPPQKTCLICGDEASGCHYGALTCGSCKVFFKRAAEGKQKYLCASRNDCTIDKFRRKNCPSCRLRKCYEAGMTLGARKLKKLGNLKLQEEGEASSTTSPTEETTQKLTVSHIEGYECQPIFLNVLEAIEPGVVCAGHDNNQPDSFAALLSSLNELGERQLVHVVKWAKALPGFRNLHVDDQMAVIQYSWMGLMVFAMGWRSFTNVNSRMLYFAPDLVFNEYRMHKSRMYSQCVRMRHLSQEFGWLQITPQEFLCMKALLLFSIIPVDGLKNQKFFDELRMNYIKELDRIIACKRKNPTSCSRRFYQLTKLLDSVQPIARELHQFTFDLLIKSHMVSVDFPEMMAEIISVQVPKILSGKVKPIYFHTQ
How it was run: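 Using qHTS, AR-UAS-bla GripTite HEK293 cells received compound, then R1881, and were cultured 16 h at 37C/5% CO2 before a 2 h room-temperature LiveBLAzer B/G FRET substrate step and fluorescence measurement.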

[8] = molecular target: Androgen receptor (Homo sapiens) (UniProt P10275); test: qHTS assay to identify small molecule agonists of the androgen receptor (AR) signaling pathway (AID 743036; active means well fitted activation curve with a large enough effect in the signal ratio in the repeat runs, with a control signal flat, not every such curve was filed as active; the % refers to the signal ratio)
How it was run: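 In this Tox21 qHTS, 2,000 HEK293 AR-bla cells per well were incubated with compounds for 16 h at 37C and 5% CO2. Fluorescence intensity was recorded 2 h after adding LiveBLAzer B/G FRET substrate at room temperature.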

[9] = molecular target: Androgen receptor (Homo sapiens) (UniProt P10275); test: qHTS assay to identify small molecule antagonists of the androgen receptor (AR) signaling pathway using the MDA cell line (AID 743042; further: nearly all actives have a fitted effect of over 55% in size)
How it was run: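 MDA-kb2 breast carcinoma cells carrying MMTV-luciferase (AR/GR responsive) were co-treated with compounds and the agonist R1881 for 16 h at 37C. Inhibition read as ONE-Glo luminescence; CellTiter-Fluor fluorescence measured in parallel for cytotoxicity.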

Row | SMILES | Potency [1] | Potency [2] | Potency [3] | Potency [4] | Potency [5] | outcome [6] | outcome [7] | Potency [8] | outcome [9]
1 | Cc1ccc(S(=O)(=O)N=C=O)cc1 | inactive | inactive | inactive | inactive | inactive | – | – | – | –
2 | Nc1nc(N)nc(-c2ccccc2)n1 | inactive | inactive | inactive | inactive | inactive | inactive | – | – | –
3 | CC(CCl)OP(=O)(OC(C)CCl)OC(C)CCl (stereo not given) | inactive | inactive | inactive | inactive | – | – | – | – | –
4 | C=CC(C)CCCC(C)(C)O (stereo not given) | inactive | inactive and 61.1 µM (active) | inactive | inactive | inactive | inactive | – | – | –
5 | CC1(C)CC(N)CC(C)(CN)C1 (stereo not given) | inactive | inactive and 54.5 µM (active) | inactive | inactive | inactive | inactive | – | – | –
6 | CCCCCCCCCCCCCCCCO | inactive | inactive and 68.6 µM (active) | inactive | inactive | inactive | inactive | – | – | –
7 | CCc1ccccc1CC | inactive | inactive | inactive | inactive | inactive | inactive | – | – | –
8 | CCCCC(C=O)CC (stereo not given) | inactive | inactive | inactive | inactive | inactive | inactive | – | – | –
9 | CCNc1ccccc1 | inactive | inactive | inactive | inactive | inactive | inactive | inactive | inactive | inactive
10 | NCCNCCN | inactive | inactive and 68.6 µM (active) | inactive | inactive | inactive | inactive | – | – | –
11 | CC(C)(C)c1cc(Cc2cc(C(C)(C)C)c(O)c(C(C)(C)C)c2)cc(C(C)(C)C)c1O | inactive and 61.1 µM (active) | 61.1 µM (active) | inactive and 54.5 µM (active) | inactive | inactive | – | – | – | –
12 | Cc1ccc(C(C)C)c(O)c1 | inactive and 48.6 µM (active) | inactive and 17.2 µM (active) | inactive and 61.1 µM (active) | inactive | 61.1 µM (active) | inactive | – | – | –
13 | c1ccc2c(c1)Cc1ccccc1-2 | inactive | inactive and 61.1 µM (active) | inactive and 61.1 µM (active) | inactive | inactive | inactive | – | – | –
14 | CC(=O)OCCOC(C)=O | inactive | inactive | inactive | inactive | inactive | inactive | – | – | –
15 | C[C@]12CC[C@@H]3c4ccc(O)cc4CC[C@H]3[C@@H]1C[C@@H](O)[C@@H]2O | – | – | – | inactive | inactive | – | – | – | –
16 | CCNc1cccc(C)c1 | inactive | inactive | inactive | inactive | inactive | inactive | – | – | –
17 | CCCCCCCCCCN | inactive | inactive | inactive | inactive | inactive | inactive | – | – | –

Row | SMILES | Potency [1] | Potency [2] | Potency [3] | Potency [4] | Potency [5] | outcome [6] | outcome [7] | Potency [8] | outcome [9]
18 | COc1ccc(CCC(C)=O)cc1 | inactive | inactive | inactive | – | inactive | inactive | – | – | –
19 | C=CC[N+](C)(C)CC=C | inactive | inactive | inactive | inactive | inactive | – | – | – | –
20 | C[Si]1(C)O[Si](C)(C)O[Si](C)(C)O[Si](C)(C)O1 | inactive | inactive | inactive | inactive | inactive | – | – | – | –
21 | O=C(O)CCCCCCCCC(=O)O | inactive | inactive | inactive | inactive | inactive | inactive | – | – | –
22 | CC(=O)OC1CC(C)OC(C)O1 (stereo not given) | inactive | inactive | inactive | inactive | inactive | inactive | – | – | –
23 | CC(=O)Oc1ccc(C)cc1 | inactive | inactive | inactive | inactive | inactive | – | inactive | inactive | inactive
24 | CC(C)CCCCCCCOC(=O)CCCCC(=O)OCCCCCCCC(C)C | inactive | inactive and 38.6 µM (active) | inactive | inactive | inactive | – | – | – | –
25 | O=C1c2ccccc2CCc2ccccc21 | – | – | – | inactive | – | inactive | – | – | –
26 | O=C(O)c1ccccc1C(=O)O | inactive | inactive | inactive | inactive | inactive | inactive | – | – | –
27 | C=C(C)C(=O)OCC(C)C | inactive | inactive | inactive | inactive | inactive | inactive | – | – | –
28 | CCCCOC(=O)c1ccc(N)cc1 | inactive and 13.5 µM (active) | 9.44 µM (active) and 13.5 µM (active) | 7.5 µM (active) and 7.59 µM (active) | inactive | inactive | – | – | – | –
29 | CCNC(=S)NCC | inactive | inactive | inactive | inactive | inactive | inactive | – | – | –
30 | C=C(C)[C@H]1CC=C(C)C(=O)C1 | inactive | inactive | inactive | inactive | inactive | inactive | – | – | –
31 | COCCOC(=O)c1ccccc1C(=O)OCCOC | inactive | inactive | inactive | inactive | inactive | inactive | – | – | –
32 | CC(C)=CCl | inactive | 34.8 µM (active) and inactive | inactive | inactive | inactive | inactive | – | – | –
33 | CC1(C)NC(=O)NC1=O | inactive | inactive | inactive | inactive | inactive | – | – | – | –

— PubChem BioAssay (Tox21)
